Only a selection was taken, and hits are over-represented in it overall.
Methyltransferases – Primary Screen for Target Class Profiling of Small Molecule Inhibitors of Methyltransferases | AID 1745853, 2022 | hit rate 3.9% among 25,000 | calls only at 40 µM | purified enzyme, MTase-Glo SAH luminescence; hits give low values; call rule not given here
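Each enzyme was assayed with SAM and its substrate. SAH formation detected by MTase-Glo luminescence; single-point 40 uM screen[…].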
Calls only; - = inactive; + = active, no number.

SMILES	Methyltransferases
Nc1nc(N)c2nc(-c3ccccc3)c(N)nc2n1	-
CC(C)c1c2cc(-c3ccnc(NC4CCC(NC5CCOCC5)CC4)n3)ccc2nn1C (stereo not drawn)	+
CC1(C(=O)NC2CCCCCCC2)Cn2c(ccc2-c2ccccc2)C(=O)N1CCc1ccccc1 (stereo not drawn)	-
COC[C@@H]1CN(C(=O)CC2=CCCCC2)C[C@H]1c1ccncc1	-
CC(=O)O[C@H]1C[C@@]2(C)[C@@H](C[C@@H](O)[C@H]3[C@@]4(C)CC[C@@H](O)[C@@H](C)[C@@H]4CC[C@@]32C)/C1=C(\CCC=C(C)C)C(=O)O	-
CC1CCCC(NC(=O)C2(C)Cn3c(cc4sccc43)C(=O)N2Cc2cccc(F)c2)C1C (stereo not drawn)	-
Cc1cc(C)cc(NC(=O)N2CCn3cccc3C2C)c1 (stereo not drawn)	-
O=C(COc1ccccc1)N1CCC(c2n[nH]c(=O)n2Cc2ccc(F)cc2)CC1	-
c1ccc(C2=NOC3(CCCN(CC4CCCC4)C3)C2)cc1 (stereo not drawn)	-
CCCCN1C(=O)c2cc(C(=O)Nc3ccc(C(C)C)cc3)nn2CC1(C)C(=O)NC1CCCC1 (stereo not drawn)	-
Cc1nn(C)c(C)c1-c1nc2cc(S(=O)(=O)N3CCCC3)ccc2n1C	-
Cc1cc(O)c2c(c1)C(=O)c1cc(O)cc(O)c1C2=O	+
CC1(C(=O)NC2CCCCC2)Cn2nc(-c3cccs3)cc2C(=O)N1c1ccc(F)cc1F (stereo not drawn)	-
Cn1nccc1C(=O)N1CC(C(=O)Nc2ccccn2)C2(CCOCC2)C1 (stereo not drawn)	-
COC(=O)c1ccc2c(=O)[nH]c3c(C(=O)NCc4ccc5c(c4)OCO5)sc(=S)n3c2c1	-
COc1ccc(Cn2c(=O)c3ccccc3n3c(-c4ccc(Cl)cc4)nnc23)cc1	-
CC1(CO)CC[C@]2(C(=O)O[C@@H]3O[C@H](CO)[C@@H](O)[C@H](O)[C@H]3O)CC[C@]3(C)C(=CCC4[C@@]5(C)C[C@H](O)[C@H](O[C@@H]6OC[C@@H](O)[C@H](O)[C@H]6O)[C@@](C)(CO)C5CC[C@]43C)C2C1 (stereo partly drawn)	+
CC(CCc1ccccc1)NC(=O)CCn1ccn2nc3c(c2c1=O)CCCC3 (stereo not drawn)	-
Cc1ccc(NC(=O)N2CCn3cccc3C2C(C)C)cc1 (stereo not drawn)	-
CC/C(=C(\c1ccc(O)cc1)c1ccc(OCCNC)cc1)c1ccccc1	-
Brc1c(Br)c(Br)c2n[nH]nc2c1Br	+
CCc1cc(C(=O)N2CCOCC2CC(=O)N2CCSCC2)cs1 (stereo not drawn)	-
C=C(C)[C@H]1C[C@@H](O)C(=C)CC[C@@H](O)C(=C)[C@@H](O)C1	+
C=C1CC2C3(C)C=CC(=O)OC(C)(C)C3CC(OC(C)=O)C2(C)C2C(=O)OC(C)C(=O)C12C (stereo not drawn)	-
COc1cc(C(=O)NCC2(N(C)C)CCCC2)cc(OC)c1OCc1ccccc1	-
SMILES	Methyltransferases
C=Cc1ccc(CSc2nnc3n(CCCOC(C)C)c(=O)c4cc(Cl)ccc4n23)cc1	-
COC[C@@H]1CN(Cc2cn[nH]c2-c2ccccc2)C[C@H]1c1nc(C)no1	-
Cc1cccc(-c2n[nH]n3c2nc(=O)c2ccc(C(=O)N4CCN(c5cc(C)ccc5C)CC4)cc23)c1	-
CCC(=O)N1CCN(c2ccc(-n3c(=O)ccc4cnc5ccc(-c6cnc7ccccc7c6)cc5c43)cc2C(F)(F)F)CC1	-
CCOC(=O)C1=C(CN2CCn3cccc3C2C)NC(=O)NC1c1cccc(OC)c1OC (stereo not drawn)	-
O=C(O)CCc1nccc2c1[nH]c1ccccc12	-
CC[C@@H]1[C@H]2CCCCN3C(=O)C[C@H]([C@@H]4[C@H]1OC(=O)[C@H]4C)[C@@H]23	-
Cc1c(C)c(NCC(=O)N(C)C2CCN(Cc3ccc(C(N)=O)cc3)CC2)c(C)c(C)c1N	-
CC1(C)CC23[C@@H]4CC(=O)[C@@H]2COC(=O)[C@@H]3CC[C@H]41	-
COCCCN1C(=O)c2ccc(-c3ccco3)n2CC1(C)C(=O)NC1CCCCC1 (stereo not drawn)	-
CCCCN1C(=O)c2cc(C(=O)NCc3ccc(F)cc3)nn2CC1(C)C(=O)NC1CCCC1 (stereo not drawn)	-
CCOc1ccc(-c2cc3n(n2)CC(C)(C(=O)NC2CCCCC2)N(c2ccc(F)cc2)C3=O)cc1 (stereo not drawn)	-
O=C(COCC(=O)N1CCN(C(c2ccccc2)c2ccccc2)CC1)Nc1ccc(Cl)cc1C(=O)O	+
CC(C)CCNC(=O)CCn1ccc2cc(S(=O)(=O)N3CCCCC3)ccc21	-
CC1(C(=O)NCc2ccccc2)Cn2c(cc3ccccc32)C(=O)N1Cc1ccccc1Br (stereo not drawn)	-
CCn1nccc1C(=O)N1CC[C@@H]2CN(Cc3ccccc3)[C@@H]2C1	-
NCCc1ccc(O)c(O)c1	+
COc1ccc(OC)c(NC(=O)N2CCn3cccc3C2C)c1 (stereo not drawn)	-
Cc1c(C)n(Cc2ccc(-c3ccccc3C(=O)O)cc2)c2ccc(C(=O)N[C@@H](C)c3ccc([N+](=O)[O-])cc3)cc12	+
CN(Cc1cccn1C)C(=O)c1ccccc1F	-
